Results on 15 molecules are retold here after the supplement of paper PMC6522484.

± gives the standard deviation of the averaged measurements.

The subject of test [1] is DLD1. Kind of test: cell viability (CellTiter-Glo) relative to plate median (fraction of plate median); higher = more viable cells. The note with it: 5 µM; treatment time 24 h; reporter: 7TFP. In outline:
(§1)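 Colorectal cancer cell lines stably carrying lentiviral TCF/Wnt firefly luciferase reporters (7TFP or TCF4/Wnt) were plated in 384-well plates and, 24 h later, given library compounds at a final 5 µM for 24 h. Firefly luciferase or CellTiterGlo luminescence was read on parallel plates with a Tecan F500 reader. Each well's signal was normalised to the plate median in webcellHTS2 (additive, without log transformation). Values are the mean of two independent replicates.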

The next test concerns HCT116. The test is described as above. The note with it: 5 µM; treatment time 24 h; reporter: TCF4/Wnt. Put shortly: as §1
For test [2], the system named is SW480. The description is as above. The conditions noted are these: 5 µM; treatment time 24 h; reporter: 7TFP. In outline:
as §1

Test [3] has as its system DLD1. Kind of test: TCF/Wnt firefly luciferase reporter signal relative to plate median (fraction of plate median); higher = higher Wnt reporter signal. The note with it: 5 µM; treatment time 24 h; reporter: 7TFP. In outline: as §1
In general terms: Reporter assays use an easily measured gene product as a stand-in for the process of interest.

In test [4] the test system is SW480. The description is as above. The note with it: 5 µM; treatment time 24 h; reporter: 7TFP. In outline:
as §1

With `COc1ccc([C@@H]2CC(=O)c3c(O)cc(O)cc3O2)cc1O`, the cell viability is 1.01 ± 0.014 in the test with DLD1 [1], 0.93 ± 0.052 in the test with HCT116 and 0.9885 ± 0.0092 in the test with SW480 [2]. The “TCF/Wnt firefly luciferase reporter signal” value with DLD1 [3] is 1.02 ± 0.11; in the test on SW480 [4], 0.982 ± 0.04.

With `OCc1cccnc1`, the cell viability with DLD1 [1] was 0.978 ± 0.088; in the test with HCT116 it was 1.05 ± 0.17; with SW480 [2], 0.934 ± 0.016. Moreover, the results for the “TCF/Wnt firefly luciferase reporter signal” value in the test with DLD1 [3] and in the test with SW480 [4] were 0.988 ± 0.12 and 0.917 ± 0.017, respectively.

In the case of `COc1ccc(-c2coc3cc(OC(C)=O)cc(OC(C)=O)c3c2=O)cc1`, the cell viability is 1.01 ± 0.023 with DLD1 [1], 0.994 ± 0.079 in the test on HCT116 and 0.976 ± 0.0057 in the test on SW480 [2]. Moreover, the “TCF/Wnt firefly luciferase reporter signal” value was 1.34 ± 0.3 with DLD1 [3] and 1.23 ± 0.16 in the test with SW480 [4].

In the case of `Cc1ccccc1N1C(=O)c2cc(S(N)(=O)=O)c(Cl)cc2NC1C` (stereo not given), the cell viability in the test with DLD1 [1] was 1.06 ± 0.078; in the test with HCT116, 1.02 ± 0.035; in the test on SW480 [2] it was 1.02. Besides, the “TCF/Wnt firefly luciferase reporter signal” value in the test on DLD1 [3] worked out at 1.03 ± 0.072; with SW480 [4], 0.938 ± 0.19.

Take `Nc1c2ccccc2nc2ccccc12`: the figures for the cell viability in the test on DLD1 [1], in the test on HCT116 and in the test with SW480 [2] were 0.942 ± 0.071, 0.919 ± 0.11 and 1.03 ± 0.021, respectively. Also, the “TCF/Wnt firefly luciferase reporter signal” value is 1.52 ± 0.54 in the test on DLD1 [3] and 1.01 ± 0.13 in the test with SW480 [4].

On to `CCOC(=O)[C@H](CCc1ccccc1)N[C@@H](C)C(=O)N1Cc2ccccc2C[C@H]1C(=O)O`, for which the cell viability in the test with DLD1 [1] came to 0.99 ± 0.057; in the test on HCT116, 0.895 ± 0.071; with SW480 [2], 0.952 ± 0.066. In addition, the “TCF/Wnt firefly luciferase reporter signal” value in the test on DLD1 [3] was 0.958 ± 0.0085; in the test with SW480 [4], 0.876 ± 0.0057.

Turning to `O=c1oc2ccccc2c(O)c1Cc1c(O)c2ccccc2oc1=O`, the cell viability turned out to be 0.959 ± 0.037 in the test on DLD1 [1], 0.979 ± 0.044 in the test with HCT116 and 1.01 ± 0.028 in the test on SW480 [2]. Further, the “TCF/Wnt firefly luciferase reporter signal” value in the test with DLD1 [3] is 1.18 ± 0.021; in the test with SW480 [4], 1.08 ± 0.05.

As for `O=C(O)c1cc(O)c2c(c1)[C@H]([C@H]1c3cc(C(=O)O)cc(O)c3C(=O)c3c(O[C@@H]4O[C@H](CO)[C@@H](O)[C@H](O)[C@H]4O)cccc31)c1cccc(O[C@@H]3O[C@H](CO)[C@@H](O)[C@H](O)[C@H]3O)c1C2=O`, the cell viability came out at 0.943 ± 0.028 in the test with DLD1 [1], 0.967 ± 0.12 with HCT116 and 1.01 ± 0.018 in the test on SW480 [2]. In addition, the results for the “TCF/Wnt firefly luciferase reporter signal” value in the test on DLD1 [3] and with SW480 [4] were 1.08 ± 0.19 and 1.01 ± 0.071, respectively.

For the molecule `CCCCCNC(=N)N/N=C/c1c[nH]c2ccc(OC)cc12`, the cell viability in the test on DLD1 [1] was found to be 0.877 ± 0.1; in the test with HCT116 it was 0.964 ± 0.031; in the test with SW480 [2] it was 1.045 ± 0.0071. Moreover, the “TCF/Wnt firefly luciferase reporter signal” value in the test with DLD1 [3] was 1.1 ± 0.028; in the test on SW480 [4], 1.045 ± 0.0071.

As to `Cc1onc(-c2ccccc2Cl)c1C(=O)N[C@@H]1C(=O)N2[C@@H]1SC(C)(C)[C@@H]2C(=O)O`, the figures for the cell viability in the test with DLD1 [1], in the test on HCT116 and with SW480 [2] were 1.02 ± 0.17, 1.02 ± 0.06 and 0.994 ± 0.037, respectively. Further, the “TCF/Wnt firefly luciferase reporter signal” value in the test with DLD1 [3] is 1.02 ± 0.035; in the test on SW480 [4] it was 0.952 ± 0.058.

Regarding `CC1=CC(=O)C(C(C)C)=CC1=O`, the cell viability stood at 1.04 ± 0.057 in the test with DLD1 [1], 1.03 ± 0.054 in the test on HCT116 and 1.05 ± 0.014 with SW480 [2]. The “TCF/Wnt firefly luciferase reporter signal” value in the test on DLD1 [3] is 1.09 ± 0.11; in the test with SW480 [4], 1.1 ± 0.064.

For the molecule `C[C@H]1O[C@@H](O[C@H]2[C@@H](O)C[C@H](O[C@H]3[C@@H](O)C[C@H](O[C@H]4CC[C@@]5(C)[C@H](CC[C@@H]6[C@@H]5CC[C@]5(C)[C@@H](C7=CC(=O)OC7)CC[C@]65O)C4)O[C@@H]3C)O[C@@H]2C)C[C@H](O)[C@@H]1O`, the cell viability with DLD1 [1] worked out at 0.706 ± 0.19; in the test with HCT116 it was 0.33 ± 0.2; in the test on SW480 [2], 0.774 ± 0.052. For the same molecule, the “TCF/Wnt firefly luciferase reporter signal” value in the test on DLD1 [3] worked out at 0.157 ± 0.14; in the test on SW480 [4], 0.32 ± 0.11.

On to `CN(C)CCOC(C)(c1ccccc1)c1ccccn1` (stereo not given), for which the cell viability with DLD1 [1] came out at 1.1 ± 0.2; in the test on HCT116 it was 0.947 ± 0.1; in the test on SW480 [2], 1.04 ± 0.042. For the same molecule, the “TCF/Wnt firefly luciferase reporter signal” value with DLD1 [3] was determined as 0.999 ± 0.016; in the test on SW480 [4], 1.04 ± 0.014.

As to `COc1cc(OC)c(C(C)=O)c(O)c1C`, the cell viability was 0.992 ± 0.026 in the test with DLD1 [1], 0.977 ± 0.1 in the test with HCT116 and 1.045 ± 0.0071 with SW480 [2]. The “TCF/Wnt firefly luciferase reporter signal” value in the test with DLD1 [3] is 0.94 ± 0.11; with SW480 [4] it was 0.885 ± 0.016.

With `Cn1c(=O)c2c(ncn2CC(O)CO)n(C)c1=O` (stereo not given), the cell viability in the test with DLD1 [1] stood at 0.916 ± 0.016; with HCT116 it was 0.996 ± 0.049; with SW480 [2], 0.989 ± 0.03. Further, the results for the “TCF/Wnt firefly luciferase reporter signal” value in the test on DLD1 [3] and with SW480 [4] were 1.09 ± 0.14 and 1.09 ± 0.05, respectively.
